From PubChem BioAssay (EPA / NIEHS)
Results filed as inconclusive are left out. The source made the active and inactive calls. The calls were made as follows: active = hit-call score of the fitted dose curve at least 0.9, where 1 is the maximum; inconclusive = response in the unintended direction; inactive = score below 0.9.

Each molecule was assayed on xenobiotic metabolism (CYP1A1), CYP1A1 (gene 1543) (assay: CLD_CYP1A1_6hr: CellzDirect (CLD) Gene Expression Assay for xenobiotic metabolism (CYP1A1) at 6 hours (AID 2283661);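 as to AC50: potency for transcript induction above DMSO vehicle baseline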).
Description: CLD_6hr is a cell-based, multiplexed-readout assay that uses hepatocyte, a human liver primary cell, with measurements taken at 6 hours after chemical dosing in a 96-well plate.CLD_CYP1A1_6hr is one of 16 assay component(s) measured or calculated from the CLD_6hr assay. It is designed to make measurements of mRNA induction, a form of inducible reporter, as detected with chemiluminescence signals by Quantitative Nuclease Protection Assay (qNPA) technology.Data from the assay component CLD_CYP1A1_6hr was analyzed at the endpoint, CLD_CYP1A1_6hr, in the positive analysis fitting direction relative to DMSO as the negative control and baseline of activity. Using a type of inducible reporter, gain-of-signal activity can be used to understand changes in the reporter gene as they relate to the gene CYP1A1. Furthermore, this assay endpoint can be referred to as a primary readout. To generalize the intended target to other relatable targets, this assay endpoint is annotated to the cyp intended target family, where subfamily is xenobiotic metabolism.
Human hepatocyte cultures were treated daily for two consecutive days with fresh dosing solutions containing appropriate concentrations of the 320 ToxCast chemicals (chemical identities were blinded to CellzDirect and other ToxCast collaborators), vehicle control (0.2% DMSO), and positive control inducers as summarized in Table 1. Due to the large number of treatment groups and chemicals examined, the ToxCast chemicals were divided into two groups (spanning two independent cultures of hepatocytes from separate donor preparations (Hu778: ToxCast plates 1 and 2; Hu776: ToxCast plates 3 and 4). Each preparation of human hepatocyte cultures was treated with respective vehicle control, medium only control, set of six positive controls/reference chemicals for the five hepatic receptor pathways, and a subset of eight of the ToxCast chemicals (indoxacarb, pyrithiobac-sodium, norflurazon, cyhalofop-butyl, methomyl, thiram, acetochlor, and propiconazole). These replicate data, coupled with internal replicates designed within the blinded ToxCast chemical library, provided additional data to evaluate interindividual differences between hepatocyte preparations and their potential impact on chemical profiles.Cell morphology and integrity were evaluated using phase-contrast microscopy as an indicator of hepatocyte cell health (Tyson & Green, 1987). Cultures for each treatment group (i.e., media, vehicle [0.2% DMSO], positive control inducers [multiple concentrations], and the ToxCast chemicals [multiple concentrations]) were observed and cell morphology was assessed relative to vehicle control cultures at each harvest time point (0, 6, 24, or 48 h). […] Images were evaluated at the conclusion of the study to assess changes in cell integrity and account for the effects of chemical exposure on uncharacteristic changes in concentration-dependent gene expression profiles. The results from these determinations of apparent cytotoxicity were annotated (yes/no) alongside the corresponding qNPA data for reference.At the conclusion of each treatment period, hepatocyte cultures (96-well) were washed with 1 volume of HBSS, lysed by addition of 25 ul ArrayPlate lysis buffer (HTG, Tucson, AZ), and 70 ul/well of Denaturation Oil, denatured by incubation at 95C for 10 min, and frozen at approximately -70C until analysis by nuclease protection assay (qNPA) (Roberts et al., 2007). For qNPA analysis, cell lysates were thawed at 50C for approximately 30 min, qNPA probes were added, and samples were incubated at 95C for 10 min to begin the detection process by denaturing the target RNA, dissociating the duplexes and secondary structure hybridization. At the conclusion of the hybridization period, S1 nuclease reagent was added to each sample to digest all nonprotected nucleotides at 50C for 60-90 min. […]
With `CC(C)(C)C(=O)C(Oc1ccc(Cl)cc1)n1cncn1` (stereo not given) the AC50 was 3.97 µM (active).
In the case of `CCOC(=O)C(C)OC(=O)c1cc(Oc2ccc(C(F)(F)F)cc2Cl)ccc1[N+](=O)[O-]` (stereo not given), the AC50 is reported as 4.58 µM (active).
`CC1(C)C(C=C(Cl)Cl)C1C(=O)OC(C#N)c1cccc(Oc2ccccc2)c1` (stereo not given) was tested, and the AC50 was 2.78 µM (active).
For `O=P(O)(O)CCCl`, the outcome was “inactive”.
For `O=c1n(Cl)c(=O)n(Cl)c(=O)n1Cl`, the AC50 was 11.3 µM (active).
`CCSC(=O)N1CCCCCC1` was tested, and the outcome was “inactive”.
For `CCN(CC)C(=O)C(C)Oc1cccc2ccccc12` (stereo not given), the AC50 was 3.97 µM (active).
In the case of `CCN(CC)c1nc(C)cc(OP(=S)(OC)OC)n1`, the AC50 is reported as 4.71 µM (active).
With `CCOc1nc(C(Cl)(Cl)Cl)ns1` the AC50 was 8.85 µM (active).
`CSC(=O)c1c(C(F)F)nc(C(F)(F)F)c(C(=O)SC)c1CC(C)C` was tested, and the AC50 was 5.31 µM (active).
For `COP(=S)(OC)Oc1ccc([N+](=O)[O-])c(C)c1`, the AC50 was 1.22 µM (active).
For `CCOc1cc(C(C)(C)C)ccc1C1COC(c2c(F)cccc2F)=N1` (stereo not given), the outcome was “inactive”.
In the case of `Nc1c(Cl)c(Cl)nc(C(=O)O)c1Cl`, the AC50 is reported as 20 µM (active).
For `CC(C)N1C(=O)c2ccccc2NS1(=O)=O`, the outcome was “inactive”.
With `Cn1c(-c2ccccc2)cc(-c2ccccc2)[n+]1C` the outcome was “inactive”.
With `CC1(C)C(C(=O)OC(C#N)c2cccc(Oc3ccccc3)c2)C1(C)C` (stereo not given) the outcome was “inactive”.
In the case of `N#CN=C1SCCN1Cc1ccc(Cl)nc1`, the outcome is reported as “inactive”.
In the case of `CCOc1nc(F)cc2nc(S(=O)(=O)Nc3c(Cl)cccc3Cl)nn12`, the outcome is reported as “inactive”.
`CCCCC(O)(Cn1cncn1)c1ccc(Cl)cc1Cl` (stereo not given) was tested, and the AC50 was 0.532 µM (active).
In the case of `CC1(C)CON(Cc2ccccc2Cl)C1=O`, the outcome is reported as “inactive”.
`CC1(C)CCC(=Cc2ccc(Cl)cc2)C1(O)Cn1cncn1` (stereo not given) was tested, and the AC50 was 0.00693 µM (active).
In the case of `Clc1nc(Cl)nc(Nc2ccccc2Cl)n1`, the outcome is reported as “inactive”.
In the case of `Cc1cc(C)nc(Nc2ccccc2)n1`, the AC50 is reported as 3.97 µM (active).
With `CS(=O)(=O)c1ccc(C(=O)C2C(=O)CCCC2=O)c([N+](=O)[O-])c1` the outcome was “inactive”.
With `O=C(O)c1c(Cl)ccc2cc(Cl)cnc12` the outcome was “inactive”.
With `OC(c1ccc(Cl)cc1)(c1ccc(Cl)cc1)C(Cl)(Cl)Cl` the outcome was “inactive”.
With `CC(C)=CC1C(C(=O)OCc2coc(Cc3ccccc3)c2)C1(C)C` (stereo not given) the outcome was “inactive”.
In the case of `Cc1cnc(C2=NC(C)(C(C)C)C(=O)N2)c(C(=O)O)c1` (stereo not given), the outcome is reported as “inactive”.
In the case of `Clc1cccc(C(Cl)(Cl)Cl)n1`, the AC50 is reported as 20 µM (active).
For `COCC(=O)N(c1c(C)cccc1C)C(C)C(=O)OC` (stereo not given), the AC50 was 20 µM (active).
For `Cc1nc(N(C)C)nc(OC(=O)N(C)C)c1C`, the AC50 was 4.32 µM (active).
With `C=CCOC(=O)C(C)(C)OC(=O)c1cc(-n2c(=O)cc(C(F)(F)F)n(C)c2=O)ccc1Cl` the outcome was “inactive”.
For `N#Cc1c[nH]cc1-c1cccc2c1OC(F)(F)O2`, the AC50 was 0.9 µM (active).
For `COC(=O)NC(=S)Nc1ccccc1NC(=S)NC(=O)OC`, the AC50 was 5.11 µM (active).
`Nc1c(Cl)c(F)nc(OCC(=O)O)c1Cl` was tested, and the outcome was “inactive”.
With `COP(=S)(OC)SCn1nnc2ccccc2c1=O` the AC50 was 6.49 µM (active).
In the case of `CC(C)N1C(=O)N(c2ccccc2)CSC1=NC(C)(C)C`, the outcome is reported as “inactive”.
`O=C(Nc1ccccc1-c1ccc(Cl)cc1)c1cccnc1Cl` was tested, and the AC50 was 2.46 µM (active).
`CCNC(=O)NC(=O)C(C#N)=NOC` was tested, and the outcome was “inactive”.
`CCNP(=S)(OC)O/C(C)=C/C(=O)OC(C)C` (stereo not given) was tested, and the AC50 was 3.37 µM (active).
